The values that follow come from the supplement of paper PMC12819154, “High-throughput peptide-centric local stability assay extends protein–ligand identification to membrane proteins, tissues and bacteria” (Nature Structural & Molecular Biology, 2025).

Compound in one test: Cc1nc(Nc2ncc(C(=O)Nc3c(C)cccc3Cl)s2)cc(N2CCN(CCO)CC2)n1 [dasatinib]
Nature of the test: log2 fold change of tryptic peptide abundance, ligand vs vehicle (limited proteolysis) (log2 ratio); higher = more trypsin-susceptible (destabilized). The conditions noted are these: ligand concentration: 5 uM; sample: K562 cleared lysate.

Compound in test [1]: Nc1ncnc2c1ncn2[C@@H]1O[C@H](COP(=O)(O)OP(=O)(O)OP(=O)(O)O)[C@@H](O)[C@H]1O [adenosine 5'-triphosphate]
The description is as above. The conditions noted are these: ligand concentration: 5 mM; sample: E. coli desalted lysate; replicate design: treated before aliquoting. As for the experimental part:
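HT-PELSA: desalted E. coli K-12 BW25113 lysate (with 12 mM MgCl2) incubated with 5 mM ATP (pH 7) or water for 30 min at 25 C, then a 4 min trypsin pulse at 22 C. Peptides were quantified by DIA-MS (4 replicates). Value is the peptide log2 fold change (treated/control); negative = stabilized. Scale: negative = ligand-stabilized region.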

For “MAP3K4 (peptide sequence: LGDFGCSVK, peptide start residue: 1479) (UniProt Q9Y6R4)”, the log2 fold change with dasatinib is -1.67.
With “UniProt P33650 (peptide sequence: AYAGEASQHLDAALAR, peptide start residue: 217)”, the log2 fold change in test [1] was determined as 0.832.
As for “UniProt P77485 (peptide sequence: GTVAVTSDAR, peptide start residue: 461)”, the log2 fold change in test [1] is -0.644.
In the case of “UniProt P25553 (peptide sequence: VAFGGKAVEGK, peptide start residue: 351)”, the log2 fold change in test [1] stood at 1.48.
Take “UniProt P76149 (peptide sequence: AGAAIGAQAGAALKK, peptide start residue: 216)”: in test [1], the log2 fold change is -1.54.
Same read-out and setting: in the case of “UniProt P0A9M8 (peptide sequence: LSVFKPIAQPRTGGDAPDQTTTIVR, peptide start residue: 34)” it was 2.79; in that of “UniProt P00968 (peptide sequence: AQLGSNSTMKKHGR, peptide start residue: 931)”, 0.849.
On the same count and under the same terms, under “UniProt P37745 (peptide sequence: WVGVLLSADNK, peptide start residue: 98)” stands -0.542; under “UniProt P10121 (peptide sequence: KRGFFSWLGFGQK, peptide start residue: 6)”, 0.814.
As for “UniProt P37624 (peptide sequence: LFHIPEAEIPAR, peptide start residue: 376)”, the log2 fold change in test [1] was -1.74.
The same measure, in the same setting: under “UniProt P39383 (peptide sequence: MLESHLR, peptide start residue: 221)” stands -0.592.
The same measure, in the same setting: in the case of “UniProt P15081 (peptide sequence: AFDTLCQQGR, peptide start residue: 30)” it was -0.599; in that of “UniProt P56580 (peptide sequence: KIVYITAGTRPAIVDK, peptide start residue: 26)”, 1.13; in that of “UniProt P36938 (peptide sequence: FMHLDKDGAIR, peptide start residue: 268)”, -0.898.
Regarding “UniProt P32143 (peptide sequence: AGIPDCDQTR, peptide start residue: 282)”, in test [1], the log2 fold change is -2.48.
Regarding “UniProt P76187 (peptide sequence: HFGVSNFTPAQFALLQSR, peptide start residue: 154)”, the log2 fold change in test [1] was -0.944.
On to “UniProt P06999 (peptide sequence: IYAYLSR, peptide start residue: 303)”, for which the log2 fold change in test [1] was -2.25.
Consider “UniProt Q13163 (peptide sequence: DVKPSNMLVNTR, peptide start residue: 283)”, for which the log2 fold change with dasatinib amounted to 1.77.
Take “Jak2 (peptide sequence: VLPQDKEYYK, peptide start residue: 1000) (UniProt O60674)”: the log2 fold change in the test with dasatinib was -0.993.
With “UniProt P15005 (peptide sequence: LAYLLTGEK, peptide start residue: 214)”, the log2 fold change in test [1] is -1.01.
On the same count and under the same terms, under “UniProt P75736 (peptide sequence: SFVDGEWR, peptide start residue: 165)” stands -1.28; under “UniProt P64610 (peptide sequence: IVTMSLKPQNILCHR, peptide start residue: 126)”, -0.974.
Still for that read-out and setting: under “UniProt P32703 (peptide sequence: AATAEVAIVAIQK, peptide start residue: 440)” stands 1.52; under “UniProt Q46861 (peptide sequence: EALPGWSGVDSTRLDTPGK, peptide start residue: 229)”, 0.959.
The same measure, in the same setting: under “UniProt P03841 (peptide sequence: STFISSVKGKG, peptide start residue: 296)” stands 0.922; under “UniProt P75830 (peptide sequence: TNLDYTR, peptide start residue: 179)”, -0.551; under “UniProt P21599 (peptide sequence: VLEVQGMK, peptide start residue: 138)”, -1.
In the case of “UniProt P64554 (peptide sequence: NGFSCQIETSGTHEVR, peptide start residue: 111)”, in test [1], the log2 fold change was -0.431.
Same read-out and setting: under “UniProt P15034 (peptide sequence: QNLTAPATMIDWRPVVHEMR, peptide start residue: 155)” stands -0.448; under “UniProt P27129 (peptide sequence: DVEPMQEK, peptide start residue: 157)”, -0.645.
